Assay outcomes from PubChem.
The full list was thinned out, with hits kept by preference.
IDE exosite FP: insulin-degrading enzyme (human) exo-site inhibition; purified IDE, FL-6b probe fluorescence polarization; hits give low values; z-score at 20 µM; actives 6.3% (n = 17,000); P14735;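 active = z-score of -3 or lower, meaning strong loss of probe binding signal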;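 also: His-tagged human IDE residues 42-1019 made in E. coli with 30 nM FL-6b probe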
Large screens that a line does not name were inactive; ! = a repeat was not active.

Cc1cccc(S(=O)(=O)N2CCCCN3[C@H](C2)[C@H](c2ccc(-c4cccnc4)cc2)[C@@H]3CO)c1	none
O=C(C[C@H]1CC[C@@H]2[C@H](COC[C@@H](O)CN2C(=O)Cc2ccccc2)O1)NC1Cc2ccccc2C1	none
N#Cc1ccc(-c2ccc([C@@H]3[C@H](CO)N4C(=O)CNC[C@@H]34)cc2)cc1	none
CCC(=O)N1[C@H](CN(C)C(C)=O)[C@@H](c2ccc(-c3ccc(F)cc3)cc2)[C@@H]1CO	none
Cc1ccc(-c2ccc([C@@H]3[C@H]4CN(C(=O)Cc5ccccn5)CC(=O)N4[C@H]3CO)cc2)cc1	none
COc1ccc2c3c(n(C)c2c1)[C@@H](CO)N(S(C)(=O)=O)CC31CCN(C(=O)Nc2cccc(F)c2)CC1	none
COc1ccc(S(=O)(=O)N(C)C[C@H]2OCCCC[C@H](C)Oc3ccc(NC(=O)Cc4ccccc4)cc3C(=O)N([C@H](C)CO)C[C@@H]2C)cc1	none
OC[C@@H]1[C@H](c2ccc(/C=C/c3ccccc3)cc2)[C@H]2CN(Cc3cccnc3)CCCCN12	IDE exosite FP -5.4
CN1CCN(C(=O)C[C@@H]2CC[C@@H]3[C@H](COC[C@@H](O)CN3C(=O)c3ccccc3F)O2)CC1	none
CCC(=O)N1[C@H](CO)[C@@H](c2ccccc2)[C@@H]1CNC(=O)CN1CCOCC1	none
CN1C(=O)c2cc(NC(=O)c3cscn3)ccc2OC[C@H]2O[C@@H](CC(=O)N3CCOCC3)CC[C@@H]21	none
Cc1ccc(S(=O)(=O)NCC[C@H]2CC[C@@H](NC(=O)c3cccnc3)[C@@H](CO)O2)cc1	none
O=C(Nc1cc(F)ccc1F)N[C@H]1CC[C@@H](CCn2cc(C3CCCCC3)nn2)O[C@H]1CO	none
O=C(CC1CC1)N1CC(=O)N2[C@H](C1)[C@H](c1ccc(C#Cc3cccc(F)c3)cc1)[C@@H]2CO	none
COc1ccc2c3c(n(C)c2c1)[C@@H](CO)N(CC1CC1)CC31CN(C(=O)Nc2ccc(F)cc2F)C1	none
C/C=C/c1ccc([C@H]2[C@@H](CO)N(C(C)=O)[C@H]2CN(C)C(=O)c2ccccn2)cc1	none
COc1ccc(NC(=O)N2CC(=O)N3[C@H](C2)[C@@H](c2ccc(Br)cc2)[C@@H]3CO)cc1	none
CCCNC(=O)N1[C@@H]2CNC[C@H]1C2c1ccc(-c2ccc(C#N)cc2)cc1 (stereo partly specified)	none
COc1ccc(NC(=O)N2CCCCN3[C@H](C2)[C@@H](c2ccc(-c4ccccc4F)cc2)[C@@H]3CO)cc1	none
CCCC#Cc1ccc([C@H]2[C@@H](CO)N3C(=O)CN(C(=O)c4ccccc4)C[C@H]23)cc1	none
CC(C)NC(=O)N(C)C[C@@H]1Oc2ccc(NC(=O)Cc3ccccc3)cc2CC(=O)N([C@@H](C)CO)C[C@H]1C	none
O=C(C1CCCCC1)N1CC(=O)N2[C@@H](CO)[C@H](c3ccc(-c4cccnc4)cc3)[C@@H]2C1	none
O=C(CC1CC1)N1CC(=O)N2[C@H](CO)[C@@H](c3ccc(C#Cc4ccc(F)cc4)cc3)[C@@H]2C1	none
Cc1cccc(-c2ccc([C@H]3[C@H](CO)N4C(=O)CN(C(=O)Cc5ccccn5)C[C@@H]34)cc2)c1	IDE exosite FP -6.9
COc1ccc(NC(=O)N2C[C@@H](O)COC[C@@H]3O[C@@H](CC(=O)N4CCCCC4)CC[C@H]32)cc1	none
Cc1cccc(-c2ccc([C@H]3[C@H]4CN(S(=O)(=O)c5ccccc5F)CCCCN4[C@H]3CO)cc2)c1	none
CC(=O)NC[C@@H]1[C@@H](c2ccc(-c3ccccc3)cc2)[C@H](CO)N1C(=O)C1CC1	none
Cn1cnc(S(=O)(=O)N2CCCCN3[C@H](CO)[C@@H](c4ccc(C#CC5CCCC5)cc4)[C@@H]3C2)c1	none
c1ncc(-c2ccc(C3[C@@H]4CN(Cc5cocn5)C[C@H]3N4)cc2)cn1 (stereo partly specified)	none
O=C(Nc1ccccc1F)N1CC(=O)N2[C@@H](CO)[C@@H](c3ccc(C#Cc4ccc(F)cc4)cc3)[C@@H]2C1	none
CS(=O)(=O)N1CCCCN2[C@@H](CO)[C@@H](c3ccc(C4=CCCC4)cc3)[C@@H]2C1	none
CCC(=O)N1CCCCN2[C@H](CO)[C@H](c3ccc(-c4cccnc4)cc3)[C@@H]2C1	none
CO[C@@H]1CN(C)C(=O)c2ccc(NC(=O)C3CCC3)cc2OC[C@@H](C)N(Cc2ccccn2)C[C@H]1C	none
COc1ccc(C[C@@H]2CCc3cnnn3COCCNC2=O)cc1	none
O=C(CC1CC1)N1CC(=O)N2[C@H](CO)[C@H](c3ccc(C#Cc4cccc(F)c4)cc3)[C@H]2C1	IDE exosite FP -3.9
COc1ccccc1C#Cc1ccc([C@H]2[C@@H](CO)N3CCCCN(CCC(F)(F)F)C[C@H]23)cc1	IDE exosite FP -12.3
CS(=O)(=O)N1CCCCN2[C@H](C1)[C@H](c1ccc(Br)cc1)[C@@H]2CO	none
OC[C@@H]1[C@H](c2ccc(C#Cc3ccccc3F)cc2)[C@@H]2CN(Cc3cncnc3)CCCCN12	IDE exosite FP -3.51
O=C(c1cccc(F)c1)N1CCCCN2[C@H](C1)[C@H](c1ccc(-c3cncnc3)cc1)[C@@H]2CO	none
CCC(=O)N1CC(=O)N2[C@@H](CO)[C@H](c3ccc(-c4cccnc4)cc3)[C@@H]2C1	none
COc1ccccc1C#Cc1ccc([C@@H]2[C@@H](CO)N3CCCCN(CCC(F)(F)F)C[C@H]23)cc1	none
COc1ccc2c3c([nH]c2c1)[C@H](CO)N(C(=O)CC1CC1)CC31CN(Cc2cccnc2)C1	none
c1cncc(-c2ccc(C3[C@@H]4CN(Cc5ccc6c(c5)OCO6)C[C@H]3N4)cc2)c1 (stereo partly specified)	none
O=C(Nc1ccccc1F)N1CC(=O)N2[C@H](C1)[C@H](c1ccc(C#Cc3ccccc3)cc1)[C@@H]2CO	IDE exosite FP -4.1
CO[C@H]1CN(C)C(=O)c2cc(NC(=O)Cc3ccccc3)ccc2OC[C@H](C)N(C(=O)c2ccccc2F)C[C@H]1C	none
COc1ccc(C#Cc2ccc([C@@H]3[C@@H](CO)N4C(=O)CN(C(=O)c5ccncc5)C[C@@H]34)cc2)cc1	none
COCC(=O)N1CCCCN2[C@H](CO)[C@H](c3ccc(-c4cccc(C)c4)cc3)[C@H]2C1	IDE exosite FP -4.7
O=S(=O)(c1ccccc1F)N1CCCCN2[C@H](CO)[C@H](c3ccc(-c4cccnc4)cc3)[C@@H]2C1	none
O=C(c1ccccc1)N1CC(=O)N2[C@H](CO)[C@@H](c3ccc(/C=C/c4ccccc4)cc3)[C@H]2C1	none
CN(C)CC(=O)N1CCCCN2[C@H](C1)[C@H](c1ccc(-c3cccnc3)cc1)[C@@H]2CO	none
COc1cc(CN2[C@@H]3CNC[C@H]2C3c2ccc(/C=C/c3ccccc3)cc2)cc(OC)c1 (stereo partly specified)	IDE exosite FP -5.5!
C[C@H](CO)N1C[C@H](C)[C@H](CN(C)Cc2ccc3c(c2)OCO3)Oc2ncc(-c3cccc(C(F)(F)F)c3)cc2C1=O	none
OC[C@@H]1[C@@H](c2ccc(-c3ccc(F)cc3)cc2)[C@@H]2CN(Cc3cccnc3)CCCCN12	none
C(=C\c1ccc(C2[C@@H]3CN(Cc4cocn4)C[C@H]2N3)cc1)/c1ccccc1 (stereo partly specified)	none
C/C=C/c1ccc([C@@H]2[C@@H](CO)N(c3ncc(CC)s3)[C@H]2C#N)cc1	none
CO[C@H]1CN(C)C(=O)c2ccc(NC(=O)c3cc(C)on3)cc2OC[C@H](C)NC[C@@H]1C	none
Cc1ccccc1-c1ccc([C@@H]2[C@@H](CO)N3CCCCN(S(C)(=O)=O)C[C@@H]23)cc1	IDE exosite FP -18
O=C(c1cccc(F)c1)N1CC(=O)N2[C@H](C1)[C@@H](c1ccc(-c3ccccc3)cc1)[C@@H]2CO	IDE exosite FP -3.4
CC(=O)N1CC(=O)N2[C@H](CO)[C@@H](c3ccc(-c4ccc(C)cc4)cc3)[C@@H]2C1	none
